Calb FLC: C. albicans growth inhibition with fluconazole, primary screen, CaCi-2 strain, Alamar Blue fluorescence. C. albicans CaCi-2 (fluconazole-resistant clinical isolate) + fluconazole, 48 h. 300,000 tested, 0.57% active. growth inhibition, % (concentration not given with the values);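 active means growth inhibition above about 58% in most replicates, limit read from the data, passing the limit was not always enough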;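 further: all wells also contain fluconazole at 8 µg/ml as a sub-toxic cotreatment; 0% = median of DMSO wells and 100% = median of geldanamycin control wells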
PP5 primary: PP5 phosphatase inhibitors, primary screen, biochemical, fluorescence | purified PP5c, OMFP substrate fluorescence | inhibition, % at 6.7 µM | 320,000 tested, 0.18% active;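 active means inhibition above the campaign's mean inhibition across all tested compounds plus 3 SD, cut at about 9.5% in these data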;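 further: 0% = DMSO only and 100% = 100 µM cantharidin control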
Target sequence (P53041 whole entry, looked up): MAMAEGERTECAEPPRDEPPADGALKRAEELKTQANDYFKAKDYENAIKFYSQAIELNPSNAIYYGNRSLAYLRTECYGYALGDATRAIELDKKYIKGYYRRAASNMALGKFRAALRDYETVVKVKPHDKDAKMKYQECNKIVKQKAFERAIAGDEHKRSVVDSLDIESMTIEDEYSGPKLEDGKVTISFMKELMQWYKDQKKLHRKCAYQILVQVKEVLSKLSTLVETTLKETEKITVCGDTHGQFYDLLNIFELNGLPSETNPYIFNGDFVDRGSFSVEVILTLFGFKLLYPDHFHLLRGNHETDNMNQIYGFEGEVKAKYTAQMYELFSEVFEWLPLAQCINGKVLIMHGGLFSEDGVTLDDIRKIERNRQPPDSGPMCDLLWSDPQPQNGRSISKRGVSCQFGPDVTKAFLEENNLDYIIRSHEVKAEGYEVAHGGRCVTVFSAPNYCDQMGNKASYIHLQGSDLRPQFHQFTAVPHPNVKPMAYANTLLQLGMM
CSC inhib: cancer stem cell viability inhibitors, primary screen, luminescence | cancer stem cell-like cells viability | inhibition, % at 7.5 µM | 300,000 tested, 1.1% active | AID 2717, 2010; in the data active means inhibition above about 75%; tested in HMLE shEcad cells
PP1 counter: PP1-alpha phosphatase inhibitors, primary screen, counter-screen for PP5 inhibitor project, biochemical, fluorescence, OMFP substrate, single point | Serine/threonine-protein phosphatase PP1-alpha catalytic subunit (Homo sapiens), P62136 | purified PP1alpha | inhibition, % at 6.7 µM | 320,000 tested, 0.9% active | AID 2235, 2010;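 active means inhibition above the mean inhibition of all tested compounds plus 3 SD, computed separately for each screening campaign, cut at about 15% in these data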
ALR H2O2 inh: inhibitors of human ALR sulfhydryl oxidase, primary screen, biochemical, H2O2 detection, HRP-luminol luminescence, single point; FAD-linked sulfhydryl oxidase ALR (Homo sapiens), P55789; 290,000 tested, 3.8% active; inhibition, % (test concentration not listed); AID 485317, 2010; purified ALR, DTT oxidation;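 active means mean replicate inhibition above about 79%, with every replicate also reaching it, limit read from the data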
* hit, by the source's call; ? = inconclusive; . = no result shown. In the library only some 5.4% were active in any assay of this set; here they are far more common.

SMILES	Calb FLC	PP5 primary	CSC inhib	PP1 counter	ALR H2O2 inh
Cc1nnc2sc(SCc3ccccc3)nn2c1=O	37.3	-0.6	0.1	5.5	19.8
CCN(CC)c1ccc(C2C(C(=O)OCCOC)=C(C)NC3=C2C(=O)CCC3)cc1 (stereo not given)	-11.5	1.0	-4.8	-1.1	98.7*
Cn1c(=O)c2c(nc3n2CCCN3CCc2ccccc2)n(C)c1=O	16.1	1.8	15.4	-5.0	21.7
Cc1occc1C(=O)NCc1cccc(CNC(=O)c2ccoc2C)c1	2.3	-3.7	14.1	1.0	.
O=C(NCc1ccccc1)c1sc(=S)n2c1[nH]c(=O)c1ccccc12	87.2*	0.6	-12.7	4.3	98.4*
COc1ccc2nc(C)cc(SCC(=O)Nc3c(C)cc(C)cc3C)c2c1	14.8	-1.7	14.7	0.0	.
Cc1cc(C)nc(SCC(=O)NNC(=O)c2ccccc2C)n1	0.5	-2.2	18.5	1.0	0.1
O=C1c2ccccc2C(Nc2ccc3c(c2)OCCO3)N1Cc1ccccc1 (stereo not given)	9.4	1.0	1.1	-0.4	97.6*
COc1cc(/C=C2\Oc3cc(O)ccc3C2=O)ccc1O	-0.2	2.3	-13.7	-5.1	97.2*
CCN1C(=O)CC(N2CCN(c3ccc(C(=O)c4ccncc4)cc3)CC2)C1=O (stereo not given)	17.3	2.4	-10.5	-4.3	-4.2
CCOc1ccc(CN2CCN(S(=O)(=O)c3ccc(NC(C)=O)cc3)CC2)cc1OC	14.9	1.2	0.6	-5.4	-4.3
C#CCN(C)CCCOc1ccc(Cl)cc1Cl	-7.6	2.1	3.1	-0.1	1.6
O=C(COC(=O)CCCNC(=O)c1ccc(Cl)cc1)Nc1cc(Cl)c(Cl)cc1Cl	-2.9	0.3	-2.4	-4.6	-15.6
Cn1c(N2CCOCC2)nc(-c2ccccc2)c1-c1ccccc1	5.3	2.5	8.8	-0.5	98.8*
Cc1cccc(NC(=S)NCCC(C)C)c1	-16.3	0.9	-9.6	-1.3	92.0*
Cc1[nH]c2ccccc2c1CCNC(=O)c1ccc2nccnc2c1	1.2	-1.4	1.9	-2.3	.
C=C(C)COc1ccc(-c2n[nH]c(C)c2-c2ccc(Br)cc2)c(O)c1	-3.4	3.4	101.3*	-2.3	2.2
CCC(C)c1c(O)nc(SCc2ccccc2)[nH]c1=O (stereo not given)	?	1.2	-1.1	-0.3	98.6*
CCn1cc(C(=O)NCc2ccco2)c(=O)c2cc(S(=O)(=O)N3CCCCCC3)ccc21	6.9	-0.2	34.1	-2.2	-17.7
COc1ccc(C(=O)CSc2nnc(-c3ccco3)c(-c3ccco3)n2)cc1	-8.9	.	.	.	.
Cc1cc(NCc2ccccn2)ccc1Br	10.6	1.4	12.2	0.3	98.9*
C/C(=N\NC(=O)COc1ccccc1)c1ccc(O)cc1	-13.7	-5.2	0.1	9.5	99.8*
O=C(CSCc1ccco1)c1ccc(Cl)s1	-3.3	-2.9	0.6	-3.0	98.0*
COC(=O)c1ccc(NC(=O)CN(C2CCCCC2)S(C)(=O)=O)cc1	1.2	0.8	6.4	7.7	-7.9
CCOC(=O)c1c(-c2ccccc2)csc1/N=C/C1C(=O)CCCC1=O	6.6	-2.3	6.0	4.5	17.8
SMILES	Calb FLC	PP5 primary	CSC inhib	PP1 counter	ALR H2O2 inh
CCCCC(=O)Nc1ccc(NC(=O)c2ccco2)cn1	-4.8	-0.6	-11.9	-0.5	-1.5
CC(=O)N[C@@H](CC(=O)N[C@H](CCC(=O)O)C(=O)O)C(=O)O	.	0.2	-9.5	4.1	-16.3
O=C(C1CC1)N1CCN=C1SCc1ccc(F)cc1	-7.1	1.8	0.9	-3.4	99.7*
COc1cccc(Nc2ccc(N3CCCCC3)cc2)c1OC	.	2.9	16.6	-0.7	99.6*
O=C(Sc1ccc(Cl)cc1)c1ccccn1	-1.0	1.2	10.0	0.5	98.1*
Cc1ccc(-c2nc(=S)c3c(n2Cc2ccco2)CC(C)(C)OC3)cc1	17.3	1.3	-9.4	-0.2	97.0*
Oc1ccc(Br)cc1-c1ccnn1-c1ccccc1	-10.7	0.9	68.8	3.0	97.4*
Cc1ccc(OCc2cc(C(=O)NCc3ccc(OC(F)(F)F)cc3)no2)cn1	8.8	3.3	11.7	0.0	1.8

From PubChem BioAssay
